From PubChem BioAssay (NCI)
“And” between values parts separate entries of the source, which are not always exact repeats. Equal entries are not always repeated. About 79,000 compounds went through this panel and 15% of them were active in at least one assay; those are over-represented in the sample as a whole. Cut-off read from the data, not from the text of the source: active = growth inhibition above about 70%; inactive = the rest.

Columns and labels:
[1] = NCI Yeast Anticancer Drug Screen. Data for the rad50 strain (AID 155);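 note: 0% = growth of vehicle-only cultures of the same strain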; details: S. cerevisiae rad50 strain growth inhibition; at 50.0 µM; stronger effect = higher value
How it was run: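 Yeast carrying a defined DNA repair defect were exposed to test compounds, and growth was compared with vehicle-treated controls to give percent inhibition.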

[2] = NCI Yeast Anticancer Drug Screen. Data for the mec2-1 strain (AID 157); details: S. cerevisiae mec2-1 strain, at 50.0 µM, stronger effect = higher value
How it was run: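 Strain: mec2-1 (DNA repair/cell cycle alteration). Compound exposure, then growth measured; inhibition expressed relative to vehicle.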

[3] = NCI Yeast Anticancer Drug Screen. Data for the sgs1 mgt1 strain (AID 161);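 note: 0% = growth of cultures given vehicle only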; details: S. cerevisiae sgs1 mgt1 strain, at 50.0 µM, stronger effect = higher value
How it was run: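 Inhibition of yeast growth, normalised to vehicle-treated controls, is reported for a strain bearing genetic alterations in DNA damage repair.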

[4] = NCI Yeast Anticancer Drug Screen. Data for the cln2 rad14 strain (AID 165);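 note: 0% = growth equal to vehicle treated cultures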; details: S. cerevisiae cln2 rad14 strain, at 50.0 µM, stronger effect = higher value
How it was run: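 Compounds are applied to the cln2 rad14 yeast strain, and growth is then compared with that of vehicle-treated cultures to give inhibition.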

[5] = NCI Yeast Anticancer Drug Screen. Data for the bub3 strain (AID 167); details: S. cerevisiae bub3 mutant strain, at 50.0 µM, stronger effect = higher value
How it was run: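 Compounds were applied to a genetically altered yeast strain carrying a cell-cycle control defect. Growth inhibition was scored against vehicle-treated controls.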

[6] = NCI Yeast Anticancer Drug Screen. Data for the mlh1 rad18 strain (AID 175); details: S. cerevisiae mlh1 rad18 strain growth inhibition; at 50.0 µM; stronger effect = higher value
How it was run: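 Read-out is yeast growth inhibition, calculated against vehicle-only controls. The compound was applied to a strain engineered with DNA damage repair alterations.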

Measured: growth inhibition

OCCN=Cc1ccccc1O.OCCN=Cc1ccccc1O.[Ni]
inactive: [1] 32.2% | [2] 7.3% | [3] 17.9% | [4] -26.4% | [5] 12.8% | [6] 18.4%

N#CCCCCCl
inactive: [1] 19.4% | [2] 10.9% | [3] 16.3% | [4] 25.2% | [5] 13.6% | [6] 28.9%

COc1cc(CCN(C)C)c([N+](=O)[O-])cc1OC
inactive: [1] 7.9% | [2] 21.6% | [3] 19.3% | [4] 17% | [5] 0.2% | [6] 34.7%

O=[P+](O)c1cc2ccccc2c2ccccc12
inactive: [1] -33% | [2] 17.2% | [3] -4.75% | [4] -46.2% | [5] -10.9% | [6] 1.35%

COc1ccc2c(c1OC(C)=O)-c1cc(O)cc3c1C(C2)N(C(=O)CN(CCCl)CCCl)CC3 (stereo not drawn)
inactive: [1] 19.6% and 6.5% | [2] 8.65% and 5.4% | [3] 24.7% and -25.4% | [4] 10.8% and -4.95% | [5] 22.2% and -7.95% | [6] -21.7% and -30.4%

NC(=O)OCCc1c2ccccc2nc2ccccc12
inactive: [1] 19.6% and 47.6% | [2] 3.75% and 51.5% | [3] 11.5% and 49.9% | [4] 2.6% and 42.4% | [5] 8.15% and 34.1% | [6] 16.1% and 64.5%

[Cl][Ni][Cl].[NH-]C1CCCCC1[NH-].[NH-]C1CCCCC1[NH-] (stereo not drawn)
inactive: [1] -22.9% | [2] -6.45% | [3] 0.85% | [4] -18.6% | [5] 11.8% | [6] -1.85%

CC(C)=CC1C(C(=O)OCCOc2ccccc2)C1(C)C (stereo not drawn)
inactive: [1] -0.75% | [2] -6.5% | [3] 10.2% | [4] -26.6% | [5] -13.6% | [6] -2.05%

O=[N+]([O-])c1cc(/C=N\NC(=S)NC2CN3CCC2CC3)ccc1Cl (stereo not drawn)
inactive: [1] 22.5% | [2] -24.1% | [3] 1.85% | [4] 0.15% | [5] 4.8% | [6] 2.4%

CNC(=O)Oc1cccc2c1C(=O)OC2=O
inactive: [1] -2.7% | [2] 4.25% | [3] -6.55% | [4] -25.1% | [5] 2.15% | [6] 7.1%

CN(C)C1COC2Cc3ccccc3C1O2 (stereo not drawn)
inactive: [1] -25.6% and -13.6% | [2] -26.2% and -9.45% | [3] -3.65% and 1.7% | [4] -22.4% and 3.5% | [5] -0.15% and -8.75% | [6] -77.4% and -90.5%

CN(C)c1ccc(N=Nc2cccc(C(=O)[O-])c2)cc1.CN(C)c1ccc(N=Nc2cccc(C(=O)[O-])c2)cc1.NC1CCCCC1N.[Pt+4]
inactive: [1] -13.4% | [2] -4.05% | [3] -18.4% | [4] 1.2% | [5] -28.1% | [6] 36.5%

CC(=O)OC1CCC2(C)C3CCC4(C)C(Oc5ccccc5)CCC4C3CC(Br)C2(O)C1 (stereo not drawn)
inactive: [1] -48% | [2] -29.9% | [3] -35.9% | [4] 2.75% | [5] -31.6% | [6] -43%

Cc1ccc2n[se]nc2c1
inactive: [1] 11.6% | [2] -15.4% | [3] -16.8% | [4] -0.3% | [5] -15.1% | [6] -8.15%

COc1ccc(CCN(C)C(C)C2C3CC4CC(C3)CC2C4)cc1OC (stereo not drawn)
inactive: [1] 35.5% | [2] 11.3% | [3] 19.2% | [4] -16.4% | [5] -1.1% | [6] 17.9%

O=C(NP(=O)(N1CC1)N1CC1)c1cc(I)ccc1I
inactive: [1] -2.1% | [2] -1.7% | [3] 1.25% | [4] -27.7% | [5] 12.9% | [6] -14.3%

CCN1C(=O)NC(=O)C(CC)(N2CCCCC2)C1=O (stereo not drawn)
inactive: [1] 10.7% | [2] 7.95% | [3] 5% | [4] 15% | [5] 2.55% | [6] 25.4%

O=C1C=CC(=Nc2cc(Cl)c(O)c(Cl)c2)C=C1
inactive: [1] 26.6% | [2] 42.5% | [3] 32.5% | [4] 20.1% | [5] 31.1% | [6] 42.8%
